The results in this text go back to PubChem BioAssay AID1851 (National Center for Advancing Translational Sciences (NCATS), 2009).

The structures appear in SMILES notation. Values joined by “and” are separate entries in the source; they are usually repeats but may differ in a detail not shown here. Equal entries are not always repeated. About 5,100 (32%) of roughly 16,000 compounds were called active. About 25% were inconclusive and are not listed. Some of the results follow. Unmarked numbers belong to inactive results. The call rests on the fitted dose curve; in most records, active means well fitted curve in the direction sought with a large enough effect; inconclusive means small, poorly fitted or top-dose-only effect, or effect the other way; inactive means no such curve, though single readings can be large or run the other way.
On the % scale 0 is the no-effect control and ±100 the full control effect.

Chain of Cytochrome P450 3A4 (Homo sapiens) (P08684 whole entry, looked up): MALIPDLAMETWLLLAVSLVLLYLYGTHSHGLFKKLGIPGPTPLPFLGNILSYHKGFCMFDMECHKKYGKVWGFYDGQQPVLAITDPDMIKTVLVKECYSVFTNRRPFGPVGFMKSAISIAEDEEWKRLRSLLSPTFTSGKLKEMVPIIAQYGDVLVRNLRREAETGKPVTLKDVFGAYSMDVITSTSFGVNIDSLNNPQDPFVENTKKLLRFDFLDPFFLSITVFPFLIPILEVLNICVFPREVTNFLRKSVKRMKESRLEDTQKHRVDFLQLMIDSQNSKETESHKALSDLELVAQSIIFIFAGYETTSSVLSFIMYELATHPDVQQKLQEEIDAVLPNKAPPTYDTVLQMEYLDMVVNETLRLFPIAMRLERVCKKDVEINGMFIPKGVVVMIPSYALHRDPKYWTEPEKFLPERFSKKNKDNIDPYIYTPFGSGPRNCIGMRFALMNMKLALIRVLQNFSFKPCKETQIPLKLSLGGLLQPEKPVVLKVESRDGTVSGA

This assay addresses Cytochrome P450 3A4 (Homo sapiens) (UniProt P08684). The assay is described as follows: Cytochrome panel assay with activity outcomes. Conditions: recombinant CYP, pro-luciferin dealkylation, luminescence, p450-cyp3a4; series mostly up to 57.1 µM.
With `O=C(O)[C@@H]1[C@@H]2C[C@@H]3[C@@H](OC(=O)[C@@H]31)[C@H]2Br`, the activity, negative = inhibition is -5.69% [at 11.4 µM].

With `COc1cc(CNC(C)(C)CO)ccc1OCC(=O)Nc1ccc(Br)cc1`, the activity, negative = inhibition is 0.897% [at 2.29 µM].

The AC50 is the concentration at which the activity in the assay is half-maximal. `O=C(/C=C\c1ccc(O)c(O)c1)O[C@@H]1C[C@](O)(C(=O)O)C[C@@H](O)[C@@H]1O`: the AC50 result is “inactive”.

`O=C(O)COc1ccc(OCCNC[C@@H](O)COc2ccccc2)cc1`: the AC50 entry is “inactive”.

As to `CN(C)Cc1ccccc1-c1nc(NC2CC2)c2ccccc2n1`, the AC50 is 15.8 µM (active).

Turning to `CSc1nsc(SC)c1C(=O)Nc1ccc(C)cc1`, the AC50 is 7.94 µM (active).

Take `C[C@]12CC[C@H]3c4ccc(OC[C@H]5CO5)cc4CC[C@H]3[C@H]1CC[C@@H]2O`: the activity, negative = inhibition was 11.8% [at 11.4 µM].

In the case of `CCC(C(=O)c1ccccc1)N(C(=O)c1ccccc1Cl)N1C(=O)C2C3C=CC(C3)C2C1=O` (stereo unspecified), the AC50 is 0.891 µM (active).

Consider `c1ccc2sc(SCCSc3nc4ccccc4s3)nc2c1`, for which the activity, negative = inhibition was 14.9% [at 11.4 µM].

For the compound `Cc1cccc(CNc2ncncc2-c2ccc(C(=O)N(C)C)cc2)c1`, the AC50 was 0.631 µM (active).

As for `COc1ccc(NC(=O)C(c2ccc(OC)cc2)N(C)C(=O)CNC(C)=O)cc1` (stereo unspecified), the AC50 entry is “inactive”.

With `CC(C)OCCCN1CN(S(=O)(=O)c2cccc(Cl)c2)c2nc3ccccc3nc21`, the AC50 was 7.94 µM (active).

For the compound `Cc1noc(C)c1-c1ccc2ncnc(NC3CCNCC3)c2c1`, the AC50 entry was “inactive”.

`CCCCOc1ccc(-c2nnn(CC(=O)c3c[nH]c4ccccc34)n2)cc1`: the AC50 result was “inactive”.

As for `CCN(C(=O)COc1cc(=O)n(C)c2ccccc12)c1cccc(Cl)c1`, the concentration at half-maximal activity (AC50) was 3.55 µM (active).

For the compound `CS[C@@H](CC(=O)O)C(=O)O`, the activity, negative = inhibition was -17% [at 11.4 µM].

For the compound `O=C(O)[C@@H]1CS[C@@]2(CCCN(Cc3ccccc3)C2)N1`, the activity, negative = inhibition was 0.282% [at 11.4 µM].

For the compound `CC1CCN(C(=S)c2ccc(O)cc2)CC1`, the activity, negative = inhibition was 11.7% [at 2.29 µM].

With `O=C(NC(N1CCCC1)C(Cl)(Cl)Cl)c1ccccc1` (stereo unspecified), the AC50 result is “inactive”.

With `Cc1ccc(C(=O)NNC(=O)CSc2nnc(-c3ccncc3)n2-c2ccc(C)cc2)cc1`, the concentration at half-maximal activity (AC50) is 3.16 µM (active).

Take `COc1ccc([N+](=O)[O-])cc1NCc1ccccc1C`: the AC50 was 12.6 µM (active).

On to `CCOC(=O)CSc1n[nH]c(NC(=O)c2cccc(C(F)(F)F)c2)n1`, for which the AC50 entry is “inactive”.

For the compound `COCCn1c(=O)c(-c2cn(C)c3ccccc23)nc2cnc(Oc3cccc(Cl)c3)nc21`, the AC50 entry was “inactive”.

As to `C=CCc1ccccc1OC[C@H](O)CNC(C)C`, the AC50 result is “inactive”.

Consider `NC(N)=NC(=O)Cc1c(Cl)cccc1Cl`, for which the AC50 entry was “inactive”.

For `COC(=O)c1ccc(Oc2nc(N(C)C)nc(N3CCOCC3)n2)cc1`, the activity, negative = inhibition was 14.7% [at 11.4 µM].

On to `O=c1cnc2cnc(Oc3ccccc3)nc2n1C1CC1`, for which the AC50 entry is “inactive”.

As to `N=C(N)SCC(=O)O`, the activity, negative = inhibition is -3.45% [at 11.4 µM].

`COc1cc(/C=C(\C#N)C(N)=O)cc(CSc2nc3ccccc3s2)c1O`: the AC50 is 3.98 µM (active).

For `COc1ccc(-c2cc([C@H](O)[C@@H]3CCCCN3)c3ccccc3n2)cc1`, the activity, negative = inhibition was -6.63% [at 11.4 µM].

Consider `Cc1cc(OCC(F)(F)C(F)(F)C(F)(F)C(F)(F)C(F)(F)C(F)F)nc(N)n1`, for which the AC50 result was “inactive”.

On to `COc1cccc(C(=O)NCCN2CCOCC2)c1`, for which the AC50 result was “inactive”.

Regarding `CCNS(=O)(=O)c1ccc(NS(C)(=O)=O)cc1`, the AC50 entry was “inactive”.

For `CC(C)NC(=O)COC(=O)c1cc(=O)[nH]c2ccccc12`, the activity, negative = inhibition is 1.83% [at 2.29 µM].

In the case of `O=C(O)c1ccc(C(=O)O)c(C(=O)O)c1.[NH-][C@@H]1CCCC[C@@H]1[NH-].[Pt]`, the activity, negative = inhibition is 18.9% [at 11.4 µM].

With `Cc1ccc(NC(=O)NNC(=O)C2CC(c3cccnc3)=NO2)cc1` (stereo unspecified), the AC50 result is “inactive”.

Consider `CCN(CC)C(=O)c1ccc(O)c(OC)c1`, for which the activity, negative = inhibition is -14.6% [at 25.6 µM].

With `O=C(N/N=C/C1CCCCC1)c1ccccn1`, the activity, negative = inhibition was -7.05% [at 11.4 µM].

With `COc1ccccc1NC(=O)C1=C(C)Nc2nnnn2C1c1cccc(Br)c1` (stereo unspecified), the AC50 was 2.51 µM (active).

For `CCCCN1C(=O)NC(NC(=O)c2ccco2)(C(F)(F)F)C1=O` (stereo unspecified), the activity, negative = inhibition is 2.31% [at 2.29 µM].

`COc1ccc2[nH]cc(CCNc3ncnc4ccc(-c5cccnc5)cc34)c2c1`: the AC50 is 1 µM (active).

Take `Cc1ccc(C)c(C(=O)CN2C(=O)c3ccccc3S2(=O)=O)c1`: the concentration at half-maximal activity (AC50) was 7.94 µM (active).

As to `COc1ccc(C(=O)NC(CO)c2nnc(SCc3ccc(Cl)c(Cl)c3)n2C)cc1` (stereo unspecified), the activity, negative = inhibition is -5.47% [at 2.29 µM].

As to `CN(C)S(=O)(=O)Oc1cccc(C(=O)Nc2ccccc2Cl)c1`, the activity, negative = inhibition is -12.3% [at 11.4 µM].

As for `Cc1cc(C(=O)Nc2c(C)n(C)n(-c3ccccc3)c2=O)c2ccccc2n1`, the AC50 result was “inactive”.

For the compound `O=C(Nc1cccnc1)C1COc2ccccc2O1` (stereo unspecified), the AC50 result was “inactive”.

Consider `C/C(CC(=O)NCc1ccco1)=N\NC(=O)Cc1cccc2ccccc12`, for which the activity, negative = inhibition is -8.55% [at 2.29 µM].

For `CCOc1ccc(C(=O)CCC(=O)O)cc1`, the AC50 entry is “inactive”.

On to `Cc1ccc(S(=O)(=O)n2c3ccccc3c3nnc(C(=O)c4ccccc4)nc32)cc1`, for which the AC50 was 3.98 µM (active).

As to `CSCCC(NC=C1C(=O)OC(C)(C)OC1=O)C(=O)O` (stereo unspecified), the AC50 result is “inactive”.

With `Cc1ccc(-n2nc3ccc(NC(=O)c4ccc5c(c4)OCO5)cc3n2)cc1`, the AC50 was 8.91 µM (active).

Regarding `CC(C)(C)OC(=O)COc1cc(OCC(=O)OC(C)(C)C)c2c(=O)cc(-c3ccccc3)oc2c1`, the AC50 result was “inactive”.

Turning to `O=S1(=O)N[C@H]2CC[C@@H]3NS(=O)(=O)N[C@H]4CC[C@H](N1)N4S(=O)(=O)N23`, the activity, negative = inhibition was 5.02% [at 11.4 µM].

Consider `O=C(CCN1C(=O)C2C3C=CC(C3)C2C1=O)Nc1ccc2ncccc2c1` (stereo unspecified), for which the AC50 was 2.51 µM (active).

For the compound `S=C1SCN(Cc2ccccn2)CN1Cc1ccco1`, the AC50 is 20 µM (active).

For the compound `CCCCCC(=O)N1CCCC(c2nc(-c3ccc(OC)cc3)no2)C1` (stereo unspecified), the AC50 was 7.08 µM (active).

As to `Nc1[nH]c(=S)[nH]c(=O)c1N=Nc1c(Br)cc(S(N)(=O)=O)cc1Br`, the activity, negative = inhibition was -21% [at 11.4 µM].

With `O=C(CSc1nnc(-c2cccc(S(=O)(=O)N3CCOCC3)c2)n1C1CCCCCC1)NCc1ccccc1`, the concentration at half-maximal activity (AC50) is 2.51 µM (active).

As for `O=C(c1ccco1)N1CCN(c2cc(=O)n(C3CCCCC3)c(=O)[nH]2)CC1`, the AC50 result is “inactive”.

Consider `NS(=O)(=O)c1ccc(N=Nc2ccc[nH]c2=O)cc1`, for which the activity, negative = inhibition was -13.7% [at 11.4 µM].

As for `CN(C)Cc1ccccc1-c1cncnc1NC1CC1`, the AC50 was 12.6 µM (active).

On to `Cc1ccc(NCC(=O)N/N=C/c2ccc(OC(=O)c3ccco3)cc2)cc1`, for which the AC50 is 17.8 µM (active).

As to `N=c1sccn1CC(=O)Nc1cccc(Oc2ccccc2)c1`, the activity, negative = inhibition is -7.61% [at 11.4 µM].

Turning to `Cc1cc(C)c(-c2noc(C(=O)OC(C)(C)C)c2C(=O)OC(C)(C)C)c(C)c1`, the activity, negative = inhibition was -8.97% [at 2.29 µM].

Take `CCCN(C(=S)Nc1ccccc1)C1CCS(=O)(=O)C1` (stereo unspecified): the AC50 entry is “inactive”.

Regarding `O=C(Cn1cc(C(F)(F)F)ccc1=O)N1CCN(S(=O)(=O)c2ccccc2)CC1`, the activity, negative = inhibition is -26.5% [at 11.4 µM].

Take `C=CCn1c(SCC(=O)N2CCc3ccccc3C2)nc2ccccc2c1=O`: the AC50 was 2.51 µM (active).

`Cc1n[nH]c(=S)n1/N=C/c1ccccc1OCc1ccc(Cl)cc1`: the AC50 was 1.26 µM (active).

On to `COc1ccc(CNCCC(c2ccc(OC(C)C)cc2)C(C)C)cc1OC` (stereo unspecified), for which the AC50 is 1.41 µM (active).

Take `CC(C)C(=O)N[C@H]1CCCN1C(=O)/C=C\c1ccccc1`: the activity, negative = inhibition was -20.7% [at 11.4 µM].

Regarding `Cc1nc(NC(=O)c2ccccc2)sc1-c1csc(Nc2ccc(Cl)cc2Cl)n1`, the AC50 is 11.2 µM (active).

As for `CCc1nnc(NC(=O)C2Cc3ccccc3CN2S(=O)(=O)c2ccc(C)cc2)s1` (stereo unspecified), the AC50 is 6.31 µM (active).

Turning to `C[C@@H](CC(=O)O)[C@@H](N)C(=O)O`, the AC50 entry is “inactive”.

For `CC(=O)Nc1ccc(-c2nnc(SCC(=O)c3ccc4c(c3)Cc3ccccc3-4)n2C)cc1`, the AC50 was 12.6 µM (active).

For the compound `COc1ccc(C(=O)N2CCC3(CC2)CN(C(=O)NC(C)C)C3)cc1`, the AC50 entry was “inactive”.

On to `COc1ccc(C2C(C(=O)N3CCN(C)CC3)c3ccccc3C(=O)N2C2CCCCC2)cc1` (stereo unspecified), for which the AC50 was 5.01 µM (active).

For `CC(C)(CS)C(=O)N1CCC[C@H]1C(=O)O`, the activity, negative = inhibition is 3.01% [at 25.6 µM].

Turning to `NCCCCCCCCCCNS(=O)(=O)c1cccc2c(Cl)cccc12`, the half-maximal activity concentration (AC50) was 2.51 µM (active).

`Clc1ccc2c(c1)C1=C(C(c3ccncc3)O2)C(c2ccc(Br)cc2)n2ncnc2N1` (stereo unspecified): the concentration at half-maximal activity (AC50) was 2.51 µM (active).

For the compound `CCCc1cc2c(cc1NC(=O)c1ccccc1C)OCO2`, the AC50 was 2.51 µM (active).

Take `Clc1ccc(C(c2nnnn2C2CCCC2)N2CCN(Cc3ccncc3)CC2)cc1` (stereo unspecified): the AC50 is 2 µM (active).

As to `COc1ccccc1CN1CCCC2(CCNCC2)C1`, the AC50 result is “inactive”.

For `Cc1ccc(NC(=O)c2sccc2SCc2cccc(C(F)(F)F)c2)cc1`, the AC50 was 1 µM (active).

Regarding `O=S(=O)(NCCCCCCc1ccccc1)c1cccc2c(Cl)cccc12`, the AC50 was 2.51 µM (active).

`CC(C)(C)NC[C@H](O)COc1cccc2c1CCC(=O)N2`: the activity, negative = inhibition was -4.68% [at 25.6 µM].

As to `O=S(=O)(O)c1cc(N=[N+]([O-])c2cc(S(=O)(=O)O)c3ccccc3c2)cc2ccccc12`, the activity, negative = inhibition was -21.4% [at 11.4 µM].

Consider `O=[N+]([O-])c1ccc(N/N=C\c2cccn2-c2ccccc2)nc1`, for which the activity, negative = inhibition was 0.811% [at 2.29 µM].

Take `O=S(=O)(Nc1ccc(Cc2ccncc2)cc1)c1ccc(Br)cc1`: the AC50 is 0.355 µM (active).

Take `NCCCCCCNS(=O)(=O)c1cccc2c(Cl)cccc12`: the AC50 was 3.98 µM (active) and 2.51 µM (active).

In the case of `O=C(O)c1cc(C(=O)O)nc(C(=O)O)c1`, the activity, negative = inhibition was -8.29% [at 11.4 µM].

With `COc1ccccc1CNc1nc(-c2ccccc2CN(C)C)nc2ccccc12`, the AC50 was 12.6 µM (active).
